# Laboratory results: the supplement of paper PMC6089552
# Out of some 3,200 compounds screened, about 300 (9.4%) showed activity. What follows is part of a selection rich in actives, with near analogues and random picks from the rest. A number with no mark means an inactive call.
# Test system: A673/TR/shEF
# Experiment: cell viability (LOESS-normalised, relative to median of negative controls) (log2 ratio); higher = more viable cells (less compound effect), active = hit call of the paper (over 3 MAD below the median)
# Conditions: treatment time: 72 h
# Summary of the method: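 A673/TR/shEF Ewing sarcoma cells were plated at 1,500 per well in 384-well plates and cultured with or without doxycycline, added 24 h before compounds, to induce EWS-FLI1 shRNA knockdown. Library compounds at two or more concentrations, alongside DMSO controls, were applied for three days. Cell viability was measured by CellTiter-Glo luminescence on an Envision reader. Readings were LOESS-corrected per plate, divided by the median of negative controls and log2-transformed, and hits were wells lying at least three median absolute deviations from the median of all screened wells.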
# [1] = 0.103 µM, library screen: screen3, EWS-FLI1 expression: high (no doxycycline)
# [2] = 0.103 µM, library screen: screen3, EWS-FLI1 expression: low (doxycycline-induced shRNA knockdown)
# [3] = 0.25 µM, library screen: screen1, EWS-FLI1 expression: high (no doxycycline)
# [4] = 0.25 µM, library screen: screen1, EWS-FLI1 expression: low (doxycycline-induced shRNA knockdown)
# [5] = 0.25 µM, library screen: screen2, EWS-FLI1 expression: high (no doxycycline)
# [6] = 0.25 µM, library screen: screen2, EWS-FLI1 expression: low (doxycycline-induced shRNA knockdown)
# [7] = 0.308 µM, library screen: screen3, EWS-FLI1 expression: high (no doxycycline)
# [8] = 0.308 µM, library screen: screen3, EWS-FLI1 expression: low (doxycycline-induced shRNA knockdown)
# [9] = 0.926 µM, library screen: screen3, EWS-FLI1 expression: high (no doxycycline)
# [10] = 0.926 µM, library screen: screen3, EWS-FLI1 expression: low (doxycycline-induced shRNA knockdown)
# [11] = 2.5 µM, library screen: screen1, EWS-FLI1 expression: high (no doxycycline)
# [12] = 2.5 µM, library screen: screen1, EWS-FLI1 expression: low (doxycycline-induced shRNA knockdown)
# [13] = 2.5 µM, library screen: screen2, EWS-FLI1 expression: high (no doxycycline)
# [14] = 2.5 µM, library screen: screen2, EWS-FLI1 expression: low (doxycycline-induced shRNA knockdown)
# [15] = 2.8 µM, library screen: screen3, EWS-FLI1 expression: high (no doxycycline)
# [16] = 2.8 µM, library screen: screen3, EWS-FLI1 expression: low (doxycycline-induced shRNA knockdown)
# [17] = 8.3 µM, library screen: screen3, EWS-FLI1 expression: high (no doxycycline)
# [18] = 8.3 µM, library screen: screen3, EWS-FLI1 expression: low (doxycycline-induced shRNA knockdown)
# [19] = 25 µM, library screen: screen3, EWS-FLI1 expression: high (no doxycycline)
# [20] = 25 µM, library screen: screen3, EWS-FLI1 expression: low (doxycycline-induced shRNA knockdown)
smiles,measurement,setting,value
CC(C(=O)O)c1cccc(C(=O)c2ccccc2)c1 (centres undefined),cell viability (log2),[1],0.106
same,cell viability (log2),[2],0.0412
same,cell viability (log2),[3],0.12
same,cell viability (log2),[4],-0.0201
same,cell viability (log2),[5],0.204
same,cell viability (log2),[6],0.13
same,cell viability (log2),[7],0.093
same,cell viability (log2),[8],0.102
same,cell viability (log2),[9],0.0295
same,cell viability (log2),[10],0.058
same,cell viability (log2),[11],0.103
same,cell viability (log2),[12],0.0158
same,cell viability (log2),[13],0.122
same,cell viability (log2),[14],0.173
same,cell viability (log2),[15],0.145
same,cell viability (log2),[16],0.11
same,cell viability (log2),[17],0.0932
same,cell viability (log2),[18],0.0536
same,cell viability (log2),[19],0.0365
same,cell viability (log2),[20],0.131
COC(=O)Nc1nc2ccc(Sc3ccccc3)cc2[nH]1,cell viability (log2),"0.025 µM, library screen: screen2, EWS-FLI1 expression: high (no doxycycline)",0.076
same,cell viability (log2),"0.025 µM, library screen: screen2, EWS-FLI1 expression: low (doxycycline-induced shRNA knockdown)",0.0311
same,cell viability (log2),[1],0.039
same,cell viability (log2),[2],0.0842
same,cell viability (log2),[3],0.0605
same,cell viability (log2),[4],0.108
same,cell viability (log2),[5],0.237
same,cell viability (log2),[6],0.0195
same,cell viability (log2),[7],0.0857
same,cell viability (log2),[8],0.103
same,cell viability (log2),[9],0.0228
same,cell viability (log2),[10],0.0229
same,cell viability (log2),[11],0.101
same,cell viability (log2),[12],0.0874
same,cell viability (log2),[13],0.103
same,cell viability (log2),[14],0.0543
same,cell viability (log2),[15],-0.667 (active)
same,cell viability (log2),[16],-0.0556
same,cell viability (log2),[17],-1.42 (active)
same,cell viability (log2),[18],-0.611 (active)
same,cell viability (log2),"25 µM, library screen: screen2, EWS-FLI1 expression: high (no doxycycline)",-2.26 (active)
same,cell viability (log2),"25 µM, library screen: screen2, EWS-FLI1 expression: low (doxycycline-induced shRNA knockdown)",-0.937 (active)
same,cell viability (log2),[19],-1.77 (active)
same,cell viability (log2),[20],-0.629 (active)
COC(=O)c1ccccc1,cell viability (log2),[3],0.0726
same,cell viability (log2),[4],0.05
same,cell viability (log2),[11],0.155
same,cell viability (log2),[12],0.0447
CC(=O)O[C@H]1C[C@@H](OC(C)=O)C(C)(C)C2CC(=O)[C@]3(C)C(CC[C@@]4(C)[C@H](C(=O)O)OC(=O)C5OC543)[C@]21C (some centres undefined),cell viability (log2),[3],0.123
same,cell viability (log2),[4],0.114
same,cell viability (log2),[11],0.0482
same,cell viability (log2),[12],0.118
CCC(=O)NCC1OC(n2cnc3c(NCc4ccccc4)ncnc32)C(O)C1O (centres undefined),cell viability (log2),[5],0.0412
same,cell viability (log2),[6],0.0737
same,cell viability (log2),[13],0.224
same,cell viability (log2),[14],0.113
COC(=O)C[C@H]1C(C)(C)C(=O)[C@@H]2CC3=C4CC(OC)O[C@@H](c5ccoc5)[C@]4(C)CCC3[C@@]1(C)C2=O (some centres undefined),cell viability (log2),[3],0.115
same,cell viability (log2),[4],0.14
same,cell viability (log2),[11],0.0882
same,cell viability (log2),[12],0.172
COc1ccc(-c2coc3cc(OC(C)=O)cc(OC(C)=O)c3c2=O)cc1,cell viability (log2),[3],0.0854
same,cell viability (log2),[4],-0.00831
same,cell viability (log2),[11],0.156
same,cell viability (log2),[12],0.114
